Measurements published in PubChem BioAssay (NCATS).
Results filed as inconclusive are left out. Activity calls are given as the source filed them. Calls come from the whole dose curve; as a rule, active = well fitted curve in the direction sought with a large enough effect; inconclusive = small, poorly fitted or top-dose-only effect, or another doubt; inactive = no such curve, though single readings can be large; an effect the other way counts as inactive or inconclusive.

What was measured:
[1] = Quantitative High-Throughput drug screen in 47 multiple myeloma cell lines against the NCATS MIPE library collection: KMM1_JCRB cell viability assay (AID 1918960); note: nearly all actives have a fitted effect of over 30% in size; note: potency is the fitted concentration of half-maximal effect
Procedure, shortened: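 CellTiter-Glo luminescence after 48 h exposure gives viability, scaled between DMSO-only (100%) and media-only (0%) controls. Library compounds are pinned onto 500 myeloma cells per well, incubated at 37C with 5% CO2.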

[2] = Quantitative High-Throughput drug screen in 47 multiple myeloma cell lines against the NCATS MIPE library collection: Karpas417_ECACC cell viability assay (AID 1918961); settings: Karpas417 myeloma viability, CellTiter-Glo ATP luminescence, 48 h; viability (% of DMSO): at 45.8 µM (top of the series); note: potency is the fitted concentration of half-maximal effect
Procedure, shortened: (§1)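 Relative luminescence from CellTiter-Glo served as the viability signal, referenced to DMSO-treated (100%) and cell-free medium (0%) controls. Treatment lasted 48 hours at 37C with 500 cells per well.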

[3] = Quantitative High-Throughput drug screen in 47 multiple myeloma cell lines against the NCATS MIPE library collection: JIM3_ECACC cell viability assay (AID 1918963; note: nearly all actives have a fitted effect of over 35% in size; note: potency is the fitted concentration of half-maximal effect)
Procedure, shortened: as §1

[4] = Quantitative High-Throughput drug screen in 47 multiple myeloma cell lines against the NCATS MIPE library collection: JIM1_ECACC cell viability assay (AID 1918964; note: potency is the fitted concentration of half-maximal effect)
Procedure, shortened: (§2)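 CellTiter-Glo ATP luminescence gave viability after 48 h compound treatment at 37C of 500 multiple myeloma cells per well. Normalisation used DMSO-only wells as 100% and media-only wells as 0% viability; primary qHTS of approved and investigational drugs.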

[5] = Quantitative High-Throughput drug screen in 47 multiple myeloma cell lines against the NCATS MIPE library collection: H1112_PLB cell viability assay (AID 1918967; note: nearly all actives have a fitted effect of over 30% in size; note: potency is the fitted concentration of half-maximal effect)
Procedure, shortened: as §2

[6] = Quantitative High-Throughput drug screen in 47 multiple myeloma cell lines against the NCATS MIPE library collection: KMS27_JCRB cell viability assay (AID 1918970); settings: KMS27 myeloma cells, CellTiter-Glo ATP viability, 48 h; viability (% of DMSO): at 45.8 µM (top of the series); note: nearly all actives have a fitted effect of over 30% in size; note: potency is the fitted concentration of half-maximal effect
Procedure, shortened: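 Myeloma cells (500 per well) were exposed to MIPE 4.0 compounds for 48 h at 37 °C, 5% CO2; viability was read as ATP luminescence with CellTiter-Glo, normalized to DMSO-only (100%) and media-only (0%) wells.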

[7] = Quantitative High-Throughput drug screen in 47 multiple myeloma cell lines against the NCATS MIPE library collection: KMS12PE_JCRB cell viability assay (AID 1918972); note: nearly all actives have a fitted effect of over 30% in size; note: potency is the fitted concentration of half-maximal effect
Procedure, shortened: as §1

[8] = Quantitative High-Throughput drug screen in 47 multiple myeloma cell lines against the NCATS MIPE library collection: KMS26_JCRB cell viability assay (AID 1918975); note: nearly all actives have a fitted effect of over 45% in size; note: potency is the fitted concentration of half-maximal effect
Procedure, shortened: (§3)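 Myeloma cells (500 per well) were exposed to MIPE 4.0 compounds by pin transfer and incubated 48 hours at 37C, 5% CO2. Viability was read as ATP by CellTiter-Glo luminescence, normalised to DMSO (100%) and media-only (0%) wells.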

[9] = Quantitative High-Throughput drug screen in 47 multiple myeloma cell lines against the NCATS MIPE library collection: MMM1_PLB cell viability assay (AID 1918976); note: nearly all actives have a fitted effect of over 35% in size; note: potency is the fitted concentration of half-maximal effect
Procedure, shortened: (§4)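 Readout: median RLU from CellTiter-Glo after 5 min at room temperature. Preceding step was 48 h drug treatment of 500 cells/well at 37 °C, 5% CO2, with DMSO-only and media-only control wells.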

[10] = Quantitative High-Throughput drug screen in 47 multiple myeloma cell lines against the NCATS MIPE library collection: OCIMY1_PLB cell viability assay (AID 1918979); note: nearly all actives have a fitted effect of over 35% in size
Procedure, shortened: as §4

[11] = Quantitative High-Throughput drug screen in 47 multiple myeloma cell lines against the NCATS MIPE library collection: INA6_PLB cell viability assay (AID 1918965; note: nearly all actives have a fitted effect of over 55% in size; note: potency is the fitted concentration of half-maximal effect)
Procedure, shortened: as §1

[12] = Quantitative High-Throughput drug screen in 47 multiple myeloma cell lines against the NCATS MIPE library collection: Karpas25_ECACC cell viability assay (AID 1918968; note: nearly all actives have a fitted effect of over 35% in size; note: potency is the fitted concentration of half-maximal effect)
Procedure, shortened: as §2

[13] = Quantitative High-Throughput drug screen in 47 multiple myeloma cell lines against the NCATS MIPE library collection: KMS12BM_JCRB cell viability assay (AID 1918971); note: nearly all actives have a fitted effect of over 35% in size; note: potency is the fitted concentration of half-maximal effect
Procedure, shortened: as §3

[14] = Quantitative High-Throughput drug screen in 47 multiple myeloma cell lines against the NCATS MIPE library collection: KMS20_JCRB cell viability assay (AID 1918973); note: nearly all actives have a fitted effect of over 45% in size; note: potency is the fitted concentration of half-maximal effect
Procedure, shortened: as §2

[15] = Quantitative High-Throughput drug screen in 47 multiple myeloma cell lines against the NCATS MIPE library collection: NCIH929_DSMZ cell viability assay (AID 1918978); note: nearly all actives have a fitted effect of over 35% in size; note: potency is the fitted concentration of half-maximal effect
Procedure, shortened: as §4

[16] = Quantitative High-Throughput drug screen in 47 multiple myeloma cell lines against the NCATS MIPE library collection: MM1S_ATCC cell viability assay (AID 1918980); note: nearly all actives have a fitted effect of over 45% in size; note: potency is the fitted concentration of half-maximal effect
Procedure, shortened: as §4

[17] = Quantitative High-Throughput drug screen in 47 multiple myeloma cell lines against the NCATS MIPE library collection: KHM11_PLB cell viability assay (AID 1918962)
Procedure, shortened: as §1

[18] = Quantitative High-Throughput drug screen in 47 multiple myeloma cell lines against the NCATS MIPE library collection: JJN3_DSMZ cell viability assay (AID 1918966; note: potency is the fitted concentration of half-maximal effect; nearly all actives have a fitted effect of over 50% in size)
Procedure, shortened: as §2

[19] = Quantitative High-Throughput drug screen in 47 multiple myeloma cell lines against the NCATS MIPE library collection: MOLP8_DSMZ cell viability assay (AID 1918977); note: potency is the fitted concentration of half-maximal effect; nearly all actives have a fitted effect of over 45% in size
Procedure, shortened: as §4

[20] = Quantitative High-Throughput drug screen in 47 multiple myeloma cell lines against the NCATS MIPE library collection: KMS21BM_JCRB cell viability assay (AID 1918974); settings: ATP luminescence, 48 h; viability: at 45.8 µM (top of the series); note: potency is the fitted concentration of half-maximal effect
Procedure, shortened: as §2

| SMILES | Potency [1] | Potency [2] | Potency [3] | Potency [4] | Potency [5] | Potency [6] | Potency [7] | Potency [8] | Potency [9] | Potency [10] | Potency [11] | Potency [12] | Potency [13] | Potency [14] | Potency [15] | Potency [16] | Potency [17] | Potency [18] | Potency [19] | Potency [20] |
| --- | --- | --- | --- | --- | --- | --- | --- | --- | --- | --- | --- | --- | --- | --- | --- | --- | --- | --- | --- | --- |
| CO[C@H]1/C=C\O[C@@]2(C)Oc3c(C)c(O)c4c(O)c(c5c(nc6cc(C)ccn65)c4c3C2=O)NC(=O)C(C)=CC=C[C@H](C)[C@H](O)[C@@H](C)[C@@H](O)[C@@H](C)[C@H](OC(C)=O)[C@H]1C | 18.7 µM (active) | 0.833 µM (active) | inactive | 18.7 µM (active) | inactive | 18.7 µM (active) | 11.8 µM (active) | 8.33 µM (active) | 0.0148 µM (active) | inactive |  |  |  |  |  |  |  |  |  |  |
| CS(=O)(=O)c1ccc(C2=C(c3ccccc3)C(=O)OC2)cc1 | inactive | inactive | inactive |  | inactive |  |  |  |  | inactive | inactive | inactive | inactive | inactive | inactive |  |  |  |  |  |
| OC[C@H]1O[C@@H](O[C@H]2[C@@H](O)[C@@](O)(CO)O[C@@H]2CO)[C@H](O)[C@@H](O)[C@@H]1O | inactive | inactive | inactive | inactive | inactive | inactive | inactive |  | 3.72 µM (active) | inactive | inactive | inactive | inactive |  | inactive | inactive |  |  |  |  |
| CC1(C)[C@H]2CC[C@]3(C)[C@@H](C(=O)C=C4[C@@H]5C[C@@](C)(C(=O)O)CC[C@]5(C)CC[C@]43C)[C@@]2(C)CC[C@@H]1O | inactive | inactive | inactive |  | inactive |  | inactive |  | 3.72 µM (active) | inactive | inactive |  |  |  | inactive | inactive |  |  |  |  |
| O=C(CCCN1CCN(c2ccc(F)cc2)CC1)NC1c2ccccc2CSc2ccccc21 (stereo not drawn) | 4.69 µM (active) | 8.33 µM (active) |  |  | 7.43 µM (active) | 5.9 µM (active) | 4.18 µM (active) |  | 5.9 µM (active) |  | 4.69 µM (active) | 3.32 µM (active) | 11.8 µM (active) |  |  | 10.5 µM (active) | 4.18 µM (active) |  |  |  |
| CCN(CC)CCCCNc1nc2cc(Cl)c(Cl)cc2nc1-c1ccc(-c2cccs2)s1 | 9.35 µM (active) |  | 8.33 µM (active) | 9.35 µM (active) | 7.43 µM (active) | 8.33 µM (active) |  | 13.2 µM (active) | 9.35 µM (active) |  | 4.69 µM (active) | 8.33 µM (active) | 16.6 µM (active) | 4.69 µM (active) | 7.43 µM (active) | 11.8 µM (active) | 10.5 µM (active) | 23.5 µM (active) |  |  |
| CC(C)C[C@@H](N)[C@H](O)C(=O)N[C@H](C(=O)N[C@H](C(=O)N[C@@H](CC(=O)O)C(=O)O)C(C)C)C(C)C | inactive | inactive | 20.9 µM (active) | inactive |  | inactive | inactive |  | 1.66 µM (active) | inactive |  |  | inactive |  |  | 23.5 µM (active) |  |  |  |  |
| Cc1ccc2c(c1)c1c(n2CCc2ccc(C)nc2)CCN(C)C1 | inactive | inactive | inactive | inactive | inactive | inactive |  | inactive |  | inactive |  |  |  |  | inactive | inactive |  |  |  |  |
| CC(=O)OCC(=O)[C@@]1(O)CC[C@H]2[C@@H]3CCC4=CC(=O)C=C[C@]4(C)[C@@H]3[C@@H](O)C[C@@]21C | inactive | inactive |  | inactive | inactive | inactive | inactive |  | 2.64 µM (active) | inactive | 7.43 µM (active) |  | 0.187 µM (active) |  | 0.187 µM (active) | 0.118 µM (active) |  |  |  |  |
| CNC1CCC(N(Cc2cccc(-c3ccncc3)c2)C(=O)c2sc3ccccc3c2Cl)CC1 (stereo not drawn) | 18.7 µM (active) |  | 10.5 µM (active) | 14.8 µM (active) | 14.8 µM (active) | 18.7 µM (active) | 8.33 µM (active) | 20.9 µM (active) | 20.9 µM (active) |  | 7.43 µM (active) |  | 18.7 µM (active) | 5.26 µM (active) | 10.5 µM (active) | 20.9 µM (active) | 8.33 µM (active) | 18.7 µM (active) | 16.6 µM (active) |  |
| CCc1cccc(CC)c1NC(=O)N1Cc2[nH]nc(NC(=O)c3ccc(N4CCN(C)CC4)cc3)c2C1 | 7.43 µM (active) |  | 4.69 µM (active) | inactive | 20.9 µM (active) |  |  |  | inactive |  | 4.69 µM (active) | 13.2 µM (active) | 18.7 µM (active) | 14.8 µM (active) | 16.6 µM (active) |  | 16.6 µM (active) | 1.66 µM (active) |  | 3.72 µM (active) |
| CCNC(=O)CCCC=CC[C@@H]1[C@H](C=CC(O)CCc2ccccc2)[C@@H](O)C[C@@H]1O (stereo partly drawn) | inactive | inactive | inactive | inactive | inactive | inactive |  |  |  | inactive | inactive | inactive | 7.43 µM (active) |  | inactive | 5.9 µM (active) |  |  |  |  |
